# Source: PubChem BioAssay AID485270 (The Scripps Research Institute Molecular Screening Center, 2010)
# Among all 330,000 compounds or so, about 5,800 (1.8%) were called active. The sample holds actives, similar compounds and a random draw of the others, so the mix is not that of the screen. Cut-off read from the data, not from the text of the source: active = inhibition mostly above about 38% (no sharp cut-off); inactive = mostly below about 40%.
# Biological target: Orexin/Hypocretin receptor type 1 (Homo sapiens) (UniProt O43613)
# Test: antagonists of human orexin 1 receptor (OX1R) (AID 485270);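 note: 0% = agonist challenge alone and 100% = reference antagonist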
# Details: OX1R-expressing cells, FRET antagonist read-out; at 6.6 µM; stronger effect = higher value
# Sequence of Orexin/Hypocretin receptor type 1 (Homo sapiens) (O43613 whole entry, looked up): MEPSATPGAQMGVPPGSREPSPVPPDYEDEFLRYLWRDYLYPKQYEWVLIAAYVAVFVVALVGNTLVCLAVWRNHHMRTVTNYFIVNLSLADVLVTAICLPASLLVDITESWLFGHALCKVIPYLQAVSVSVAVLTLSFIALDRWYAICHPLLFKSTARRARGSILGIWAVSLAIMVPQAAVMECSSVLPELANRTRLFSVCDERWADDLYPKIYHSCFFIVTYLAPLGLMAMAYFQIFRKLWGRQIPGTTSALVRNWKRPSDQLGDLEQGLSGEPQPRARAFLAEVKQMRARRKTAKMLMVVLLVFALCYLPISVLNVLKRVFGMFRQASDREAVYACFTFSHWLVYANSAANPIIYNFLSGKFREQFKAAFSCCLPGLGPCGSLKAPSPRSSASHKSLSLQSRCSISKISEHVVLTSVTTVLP
row,Structure (SMILES),inhibition
1,COc1ccc(C(=O)NC2CC(C)(C)Cc3c2cnn3-c2ccccc2)c(OC)c1 (stereo unspecified),34.6% (inactive)
2,COc1ccc(Br)cc1CN(C)CC(=O)Nc1cc(Cl)cc(Cl)c1,22.9% (inactive)
3,CCCCNC(=O)CN1C(=O)NC(Cc2ccccc2)(Cc2ccccc2)C1=O,28.3% (inactive)
4,COc1ccc(NS(=O)(=O)c2cccc3nsnc23)cc1Cl,12.4% (inactive)
5,Cc1n[nH]c(=O)c2c(NC(=O)CSc3ccccc3F)oc(C)c12,15.6% (inactive)
6,O=[N+]([O-])c1cccc2ncccc12,22.2% (inactive)
7,CCC(=O)N(C)C(c1ccccc1Cl)c1nnnn1-c1c(C)cccc1C (stereo unspecified),74.2% (active)
8,O=C(NCCCN1CCOCC1)c1ccc(N2CCCC2)c([N+](=O)[O-])c1,52.4% (inactive)
9,CN1C(=O)/C(=C\c2cc(Br)cs2)c2ccccc21,63.8% (active)
10,Cc1cc(NC(=O)COc2ccccc2C#N)no1,4.54% (inactive)
11,COc1ccccc1N1CCN(S(=O)(=O)c2ccc(Cl)cc2)CC1,4.56% (inactive)
12,O=C(OCCN1C(=O)c2ccccc2C1=O)[C@@H]1CC(O)CN1S(=O)(=O)c1ccccc1[N+](=O)[O-] (stereo partly specified),7.02% (inactive)
13,Cc1cccc(NS(=O)(=O)c2cccc(C(=O)NNC(=O)c3ccccc3O)c2)c1,29.7% (active)
14,Cc1ccc(CNC(=O)c2ccc3c(c2)S(=O)(=O)c2ccccc2C3=O)cc1,61.7% (inactive)
15,CC(NS(=O)(=O)c1ccc(OCC(=O)N2CCCC2)cc1)c1ccccc1 (stereo unspecified),2.37% (inactive)
16,O=C1c2ccccc2C(=O)c2c1cccc2N1CCN(Cc2ccccc2)CC1,14.2% (inactive)
17,COc1ccc(CNC(=O)C[C@H]2C[C@H](C(=O)N3CCOCC3)[C@@]3(CCC4CCCC4)c4[nH]c5ccc(Cl)cc5c4CCN3C2=O)cc1OC,0.33% (inactive)
18,C=CCSc1nnc2c(n1)-c1cccc3cccc-2c13,56.6% (active)
19,COC(=O)[C@]1(C)N[C@H](CN(C)C(=O)c2ccc(C(C)(C)C)cc2)[C@@H]2C(=O)N(C)C(=O)[C@@H]21,6.6% (inactive)
20,COc1ccc(C2(c3ccc(OC)cc3)NC(=O)N(CC(=O)Nc3cc(C)on3)C2=O)cc1,14% (inactive)
21,CCN(C[C@H]1N[C@@](Cc2ccccc2)(C(=O)OC)[C@H]2C(=O)N(Cc3ccccc3)C(=O)[C@@H]12)C(=O)c1ccc(C)cc1,1.44% (inactive)
22,N#Cc1ccc(C(=O)Nc2cccc3cccnc23)c(F)c1,11% (inactive)

row,Structure (SMILES),inhibition
1,C=CCC[C@@H](Cc1ccc(F)cc1)C(=O)O[C@H](CNC(=O)[C@H](CC=C)CC(=O)N(CCO)Cc1ccccc1)c1ccccc1,13.9% (inactive)
2,COC(=O)COc1cccc2c(=O)n(CC(=O)NCCc3ccc(OC)c(OC)c3)ccc12,1.07% (inactive)
3,CCN(C(=O)CSc1ncnc2sccc12)c1c(N)n(Cc2ccccc2)c(=O)[nH]c1=O,42.3% (active)
4,O=C(O)C1CCCN(S(=O)(=O)c2cccc3cccnc23)C1 (stereo unspecified),4.71% (inactive)
5,Cc1ccc(NC(=O)CN(C)CC(=O)Nc2cccc(F)c2)cc1[N+](=O)[O-],30% (inactive)
6,C=CCn1c(SCC(=O)Nc2nc3ccccc3s2)nnc1-c1ccccc1O,53% (active)
7,Cc1nc2nc(SCC(=O)c3ccccc3)[nH]c2cc1Br,9.22% (inactive)
8,COC(=O)c1ccc(C)c(NC(=O)Cn2c(C)csc2=O)c1,2.56% (inactive)
9,Cc1ccc(S(=O)(=O)N2[C@@H](c3ccccc3F)C(C(=O)O)=CC[C@H]2c2ccc(Cl)cc2)cc1,64.8% (active)
10,COc1ccc(CNc2nc3c(c(=O)[nH]c(=O)n3C)n2Cc2ccccc2)cc1,-5.7% (inactive)
11,O=C(COc1ccccc1F)NNC(=O)c1cc(Br)ccc1Cl,12.4% (inactive)
12,Cc1ccc2nsnc2c1S(=O)(=O)N1CCCC1C(=O)O (stereo unspecified),30.4% (inactive)
13,CCOc1cccc(/C=C/c2ccc3ccccc3n2)c1OC(C)=O,58.1% (inactive)
14,Cc1n[nH]c(=O)c2c(NC(=O)CSc3cc(Cl)ccc3Cl)oc(C)c12,15.7% (inactive)
15,COc1ccc(Cc2nnc(SCC(=O)Nc3ccc(C)c(Cl)c3)[nH]c2=O)cc1,27% (inactive)
16,O=C(COC(=O)c1ccccn1)NNC(=O)c1ccc([N+](=O)[O-])cc1,57.2% (active)
17,CC(C)(C)OC(=O)C[C@@H]1C/C=C\C[C@@H](CC(=O)N[C@@H](CO)Cc2ccccc2)C(=O)N2CCC[C@H]2COC1=O,16.2% (inactive)
18,COCCCNC(=S)NC(=O)c1ccccc1,6.25% (inactive)
19,COc1ccc(S(=O)(=O)N(C)C[C@@H]2Oc3ccc(NS(=O)(=O)c4cn(C)cn4)cc3C(=O)N([C@@H](C)CO)C[C@@H]2C)cc1,1.11% (inactive)
20,Cc1ccc(S(=O)(=O)N2[C@@H](c3cccc4ccccc34)C(C(=O)O)=C[C@H]2C(C)(C)C)cc1,46.2% (active)
21,CCN(CC)c1ccc(C(=O)c2cnc(/N=C/N(C)C)s2)cc1,66.5% (active)
22,CC(C)(C)NC(=O)CN(C(=O)c1ccc(Cl)nc1)c1cccc2ccccc12,9.37% (inactive)

row,Structure (SMILES),inhibition
1,CC[C@]12c3[nH]c4ccc(Cl)cc4c3CCN1C(=O)[C@@H](CC(=O)NCCCOC)C[C@@H]2C(=O)N1CCN(C(=O)c2ccco2)CC1,1.35% (inactive)
2,COc1ccc(CCn2c(NCCCN3CCOCC3)nc3c2c(=O)[nH]c(=O)n3C)cc1,101% (active)
3,COc1cc(OC)cc(C(=O)N[C@H](C(=O)NNC(=O)c2ccc(Br)cc2)C(C)C)c1,6.01% (inactive)
4,COc1ccc(-c2c(C#Cc3ccsc3)c3cc(-c4ccc(CN5CCOCC5)cc4)ccc3n2C)cc1,8.67% (inactive)
5,C[C@H](CO)N1C[C@H](C)[C@@H](CN(C)C(=O)NC2CCCCC2)Oc2ccc(NC(=O)c3ccncc3)cc2C1=O,1.49% (inactive)
6,O=C(CCc1ccc(S(=O)(=O)N2CCOCC2)cc1)OCC(=O)c1ccc(Br)cc1,4.77% (inactive)
7,Cc1ccc(C(=O)N2CCCC(c3ccccc3)=N2)cc1,64.4% (active)
8,Cc1c(NC(=O)CN(C)CC(=O)Nc2ccc(F)c(F)c2F)c(=O)n(-c2ccccc2)n1C,4.65% (inactive)
9,NS(=O)(=O)c1ccc(CCNC(=O)c2ccc(Cl)cc2[N+](=O)[O-])cc1,26.8% (inactive)
10,O=C(NCc1ccccc1Cl)C1CCCN1S(=O)(=O)c1ccc(F)cc1 (stereo unspecified),2.31% (inactive)
11,O=C(O)c1ccccc1CSc1nc2ccccc2s1,5.76% (inactive)
12,COc1ccc(CCn2c(=N)c(C(=O)NCC3CCCO3)cc3c(=O)n4cccc(C)c4nc32)cc1OC (stereo unspecified),10.8% (inactive)
13,CCC(=O)N1CCc2cc(S(=O)(=O)CCC(=O)N3CCN(c4ccccc4F)CC3)ccc21,5.14% (inactive)
14,O=C(CN1C(=O)c2ccc([N+](=O)[O-])cc2C1=O)Nc1nnc(C2CC2)s1,21.3% (inactive)
15,O=C(NCCN1C(=O)S/C(=C\c2cccnc2)C1=O)c1cccc(OC(F)F)c1,33.8% (inactive)
16,CCC(CO)Oc1cc(NC(=O)c2cccc(F)c2)c2ncn(C(C)C)c2c1 (stereo unspecified),10.7% (inactive)
17,Cc1ccc2c(c1)nnc1nnc(SCC(=O)O)n12,89.5% (active)
18,Cc1cc(C(=O)O)ccc1[N+](=O)[O-],1.62% (inactive)
19,CC1CCCCC12NC(=O)N(CC(=O)OCc1c(F)cccc1Cl)C2=O (stereo unspecified),11.8% (inactive)
20,C[C@H]1COC(=O)[C@H](CC(=O)OC(C)(C)C)C/C=C\C[C@@H](CC(=O)N[C@H](CO)Cc2ccccc2)C(=O)N1,0.64% (inactive)
21,Cc1ccc(NC(=O)c2cc3ccccc3o2)cc1,4.2% (inactive)
22,CC(NCC(=O)Nc1ccccc1C(=O)NC1CC1)c1ccccc1Cl (stereo unspecified),29.4% (active)

row,Structure (SMILES),inhibition
1,COc1cc(-c2nnc(NC(=O)C3=COCCO3)o2)cc(OC)c1OC,4.19% (inactive)
2,COCC(C)n1c(SCc2ccc(C(=O)OC)o2)nc2ccccc2c1=O (stereo unspecified),29.3% (inactive)
3,C/C(=N\NC(=O)c1ccc2ccccc2c1)c1cccnc1,7.2% (inactive)
4,COc1ccc(C(=O)OCc2cc(=O)n3ccsc3n2)cc1F,3.7% (inactive)
5,CCSc1nsc(NC(=O)Nc2cccc(C(C)=O)c2)n1,84.2% (active)
6,COc1ccc(C(=O)OCC(=O)c2ccc(C)c(S(=O)(=O)N3CCOCC3)c2)cc1OC,27.8% (inactive)
7,C[C@]12CC[C@H](O)CC1=CCC1C2CC[C@@]2(C)C1CC[C@@H]2NC(=O)CCC(=O)O (stereo partly specified),4.74% (inactive)
8,CNC(=O)c1cc2c(ccc3ccccc32)oc1=N,50.1% (inactive)
9,Cc1c(C(=O)OC(C)C)sc(NC(=O)c2cccnc2)c1C#N,54.5% (inactive)
10,Cc1ccc(/C=C/C(=O)Nc2ccc([N+](=O)[O-])c(NC(=O)/C=C/c3ccc(C)o3)c2)o1,13.2% (inactive)
11,CCCCOc1ccc(C(=O)NCC(=O)OCC(=O)c2c(N)n(C)c(=O)n(C)c2=O)cc1,4.34% (inactive)
12,Cc1ccc(C(=O)Cn2cc([N+](=O)[O-])nc2C)cc1,16.2% (inactive)
13,Cc1cccc(NC(=O)C2CCCN(C(=O)Nc3ccc(F)cc3)C2)c1C (stereo unspecified),21.2% (inactive)
14,COc1cccc(NC(=O)COc2cccnc2[N+](=O)[O-])c1,17.9% (inactive)
15,N#Cc1nc(-c2cccc3ccccc23)oc1N,71.4% (active)
16,COc1ccccc1N1CC(C(=O)NCCN2C(=O)S/C(=C\c3cccnc3)C2=O)CC1=O (stereo unspecified),29.4% (inactive)
17,CN(CC(=O)NCCc1ccc(S(N)(=O)=O)cc1)CC(=O)Nc1ccc(F)c(F)c1F,-2.07% (inactive)
18,C=CC[C@@H](CC(=O)N[C@@H](CO)Cc1ccccc1)C(=O)NCCOC(=O)[C@@H](CC=C)CC(=O)OC(C)(C)C,14.3% (inactive)
19,Cc1cc(NC(=O)CN2C(=O)NC(CC(C)C)C2=O)no1 (stereo unspecified),4.3% (inactive)
20,COCC(=O)N=Nc1c(O)[nH]c2ccccc12,68.8% (active)
